# Bioassay records: PubChem BioAssay, Broad Institute
# Tgondii IFNg: T. gondii growth inhibition under IFN-gamma; Toxoplasma gondii growth in IFN-gamma-treated host cells; hits give low values; activity change, negative = inhibition, % (concentration not given with the values); hit rate 3.8% among 69,000; in the data active means activity change below about -70%, passing the limit was not always enough;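 further: host cells are HeLa cells infected with Toxoplasma gondii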
# Starred values were filed as active, the others as inactive; i = inactive; ! = not active in a repeat. This excerpt belongs to a sample that is enriched for hits.
SMILES,Tgondii IFNg
Cc1cccc(OCCN2CCN(S(=O)(=O)CCN3C(=O)CCC3=O)CC2)c1C,-3
Cc1cc(CN2C[C@H](N3CCOCC3)C3OCCCC32)oc1C (some centres not stated),1
COc1ccc(NC(=O)N(C)C[C@@H]2OCc3cnnn3CCCC(=O)N([C@H](C)CO)C[C@@H]2C)c(OC)c1,i
Cc1ccc2[nH]c3c(=O)n(CCCN4CCN(C)CC4)cnc3c2c1,-4
CS(=O)(=O)c1cccc(CNc2nc(Nc3ccc4c(c3)CCC(=O)N4)ncc2C(F)(F)F)c1,-68
CN(C)C(=O)NC1COC2(CCN(Cc3nccn3C)CC2)C1 (configuration not stated),-1
S=C(Nc1ccc(Oc2ccc(Cl)cc2)cc1)Nc1cccc(Cl)c1Cl,-32
Nc1cc(-c2cn[nH]c2C2CCCN(S(=O)(=O)c3ccccc3)C2)ccn1 (configuration not stated),-39
c1cc(CN2CCCC(c3ccn[nH]3)C2)ccn1 (configuration not stated),-32
N=C(N=C(N)N)N1CCOCC1,11
COc1ccc2nc(C)cc(SCC(=O)c3ccc(Cl)cc3)c2c1,124
Nc1ncccc1OCc1nc(CCc2ccccc2)no1,-30
Cc1cccc(OCCCN2CCN(S(=O)(=O)c3cnn(C)c3C)CC2)c1C,-43
Cc1ccc(-c2nnc(SCC(=O)c3ccc4c(c3)n(C)c(=O)n4C)n2C)cc1,-98*
CC(C)COC(=O)c1nc(Cl)c(Cl)c(N)c1Cl,-96*
C#C[C@]1(O)CCC2C3CCC4=Cc5oncc5C[C@]4(C)C3CC[C@@]21C (some centres not stated),-74*!
c1csc(-c2nc(N3CCCCC3)no2)c1,21
c1ccc(-c2nccn2CC2CCN(C3CCCC3)CC2)nc1,2
Cc1c(Cl)cccc1NC(=O)CN1C(=O)CCc2cc(S(=O)(=O)N3CCCCC3)ccc21,-11
C=CCN(Cc1ccccc1Cl)C(=O)CCC1CCOC1=O (configuration not stated),-4
O=C(c1ccc(-c2cccc(CN3CCOCC3)c2)o1)N1CCCCC1,26
CSc1ccc(NC(=O)N2CCC(c3nc(C(=O)N4CCCCC4)c(C)o3)CC2)cc1,-64
CCOCC1CN(CC2CCOC2)Cc2ccnn2C1 (configuration not stated),8
CCCCOc1cc(CC2CNC(=O)N2)ccc1OC (configuration not stated),-72*!
Cc1cc(C)c(S(=O)(=O)N2CCC3(CC2)NCCN=C3NCc2ccccc2C)cc1C,-43
SMILES,Tgondii IFNg
Oc1[nH]c2ccccc2c1N=Nc1ccccc1,195
CCOC(=O)c1c(NC(=O)c2sc3nc(C)cc(C)c3c2N)sc2c1CCCC2,17
CCOc1ccccc1-c1nc(Cn2c(=O)c3cccnc3n(-c3ccc(OC)cc3)c2=O)c(C)o1,2
Cc1nc(C)c(CC(=O)Nc2ccccc2CN2CCCCCC2)s1,44
Cc1ccc(-c2nc3c(s2)CN(S(=O)(=O)c2ccccc2C)CC3)cc1,-90*
CC(CCc1ccco1)Nc1nc(-c2cccnc2)nc2c1cnn2C (configuration not stated),-29
CC1=C(C(=O)OCCN(Cc2ccccc2)c2ccccc2)C(c2cccc([N+](=O)[O-])c2)C(P2(=O)OCC(C)(C)CO2)=C(C)N1 (configuration not stated),-13
Cc1ccc(-c2nc(Cn3nnc(C(=O)NCCCc4ccccc4)c3C)c(C)o2)cc1,-53
Cc1cc(C)c2c(n1)sc1c(=O)n(N)c(C)nc12,-22
O=C(O)c1ccc(S(=O)(=O)Nc2ccc(S(=O)(=O)Nc3cncs3)cc2)cc1,28
O=C(Nc1ccc(F)cc1)c1cccnc1Oc1ccccc1,-31
Cc1cc(NC(=O)c2cccc3ccccc23)cc(C)c1OCC(=O)N1CCOCC1,-2
CCN1C[C@@H](C(=O)NCCc2cccs2)C[C@@H]2OCC[C@@H]21,21
c1ccc(-c2csc3ncnc(NCC4CCCO4)c23)cc1 (configuration not stated),-60
C(=N\NC1=NCCN1)/c1c2ccccc2c(/C=N/NC2=NCCN2)c2ccccc12,-75*
O=C(Nc1cccc(Cl)c1N1CCOCC1)c1ccc(Cn2cnnn2)cc1,-4
COc1cc2c(cc1OC)CN(Cc1c(C(C)C)[nH]c3ncccc13)CC2,-38
CCCN1C(=O)CCc2cc(NC(C)=O)ccc21,30
CC(C)n1c(=O)oc2cc(S(=O)(=O)N3CCN(c4ccccn4)CC3)ccc21,97
CC(=O)NC1C(O)OC(COS(=O)(=O)O)C(OC2OC(C(=O)O)C(OC3OC(CO)C(OC4OC(C(=O)O)C(O)C(O)C4OS(=O)(=O)O)C(OS(=O)(=O)O)C3NS(=O)(=O)O)C(O)C2OS(=O)(=O)O)C1O (configuration not stated),-35
COc1cc([C@@H]2c3cc4c(cc3C(O[C@@H]3O[C@@H]5CO[C@@H](c6cccs6)OC5[C@H](O)[C@H]3O)C3COC(=O)[C@@H]32)OCO4)cc(OC)c1O (some centres not stated),-80*
Cc1cccc(Nc2nc(C(=O)Nc3c(C)cccc3C)nc3ccccc23)c1,-70*
CCCCN(CC)C(=O)c1ncn2c1CN(CC1CC1)S(=O)(=O)c1ccccc1-2,0
COc1ccc(CCNc2cnn(-c3ccccc3)c(=O)c2Cl)cc1OC,-83*
Cc1ccc(NC(=O)C(=O)NCCc2csc(-c3ccc(F)cc3)n2)cc1,47
SMILES,Tgondii IFNg
CCOc1ccccc1C(=O)N1CCC(C(=O)NCCc2csc(-c3ccccc3)n2)CC1,7
Clc1cccc(Nc2nnc(-c3ccccc3)c3ccccc23)c1,2
CN(C)CC/C=C1/c2ccccc2Sc2ccc(Cl)cc21,-62
CC1=C(C(=O)NCCCN2CCCC(C)C2)C2(CCN(S(C)(=O)=O)CC2)OC1=O (configuration not stated),21
COc1ccc2c(c1)N(C[C@H](C)CN(C)C)c1ccccc1S2,29
C[C@H]1CN([C@@H](C)CO)C(=O)Cc2cc(NC(=O)C3CCCCC3)ccc2O[C@H]1CN(C)Cc1ccc(Cl)c(Cl)c1,-54
CN1CC2(CCN(C(=O)c3cc4c(C(F)(F)F)nn(C)c4s3)C2)OC1=O (configuration not stated),4
O=C(CN1C(=O)CCc2cc(Br)ccc21)N1CCN(c2ccccc2F)CC1,-24
COC(=O)C1=C(C)NC(C)=C(C(=O)O[C@H]2CCN(Cc3ccccc3)C2)[C@H]1c1cccc([N+](=O)[O-])c1,-2
Cc1ccc2[nH]cc(CCNC(=O)c3cc(-c4ccccn4)nc4ccccc34)c2c1,61
CN(C)c1ccc(C(=O)c2ccccc2)cc1,13
COc1ccc(OC)c(S(=O)(=O)N2CCC3(CC2)Nc2cc(C)ccc2-n2cccc23)c1,11
Cc1csc(NC(=O)CN2C(=O)CCc3cc(S(=O)(=O)N4CCC(C)CC4)ccc32)n1,-93*
Cc1[nH]c2ccccc2c1CCNC(=O)c1cccs1,29
COc1ccc(CCC(=O)N2CCC3(CC2)Nc2cc(OC)ccc2-n2cccc23)cc1,-82*
COc1ccc2c(c1)NC1(CCN(C(=O)COc3ccc(F)cc3)CC1)c1cccn1-2,59
CC(C)Oc1ccc2cc(C(=O)N3[C@@H]4CC[C@H]3CNC(=O)C4)c(=O)oc2c1,2
COc1ccc(N(C)c2ccc3ccc(C(=O)N4CCCC4)cn23)cc1,-23
C[C@@H]1CN([C@H](C)CO)C(=O)CCCn2nncc2CO[C@H]1CN(C)C(=O)c1ccc(N2CCN(C)CC2)cc1,-26
CCCCCOC(=O)Nc1ccc(S(=O)(=O)Nc2ccc(Br)cc2)cc1,-87*
CC(C)CCn1c(=O)n(Cc2ccccn2)c2cc(C(=O)O)ccc21,-17
O=C(CCn1c(=O)sc2ccccc21)Nc1ccc(S(=O)(=O)N2CCCCC2)cc1,-88*
c1cc(-c2cnn3cc(-c4ccc(OCCN5CCCCC5)cc4)cnc23)ccn1,-75*
CN1C2CCC1CC(OC(=O)c1c[nH]c3ccccc13)C2 (configuration not stated),12
